Laboratory results as given in PubChem BioAssay AID2778 (National Center for Advancing Translational Sciences (NCATS), 2010).
Records with an inconclusive call do not appear. A call without a number means that no potency is given here. Activity calls are given as the source filed them. Calls follow the shape of the dose curve; as a rule, active = well fitted inhibition curve with a large enough effect; inconclusive = small, poorly fitted or top-dose-only effect, or effect the other way; inactive = flat fitted curve, though single readings scatter.

Molecular target: Menin (Homo sapiens) (UniProt O00255)
Assay: Confirmation of Inhibitors Targeting the Menin-MLL Interaction in MLL Related Leukemias: Confirmation in an HTRF (commercial TR-FRET) Assay using His-tagged menin and biotin-labeled MLL peptide
Conditions: His-menin / biotin-MLL peptide binding; series mostly up to 126 µM
Outline: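 HTRF: His6-menin (200 nM) and biotin-MLL-w.t. peptide (80 nM) preincubated 15 min, then compounds 1 hr at ambient, before Eu-cryptate anti-His (3.5 nM) and streptavidin-XL665 (10 nM) for 1 h; 50 mM Tris-HCl pH 7.5, 50 mM NaCl, 1 mM DTT, BSA.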
Potency is read from the fitted curve at half-maximal effect.

Sequence of Menin (Homo sapiens) (O00255 whole entry, looked up): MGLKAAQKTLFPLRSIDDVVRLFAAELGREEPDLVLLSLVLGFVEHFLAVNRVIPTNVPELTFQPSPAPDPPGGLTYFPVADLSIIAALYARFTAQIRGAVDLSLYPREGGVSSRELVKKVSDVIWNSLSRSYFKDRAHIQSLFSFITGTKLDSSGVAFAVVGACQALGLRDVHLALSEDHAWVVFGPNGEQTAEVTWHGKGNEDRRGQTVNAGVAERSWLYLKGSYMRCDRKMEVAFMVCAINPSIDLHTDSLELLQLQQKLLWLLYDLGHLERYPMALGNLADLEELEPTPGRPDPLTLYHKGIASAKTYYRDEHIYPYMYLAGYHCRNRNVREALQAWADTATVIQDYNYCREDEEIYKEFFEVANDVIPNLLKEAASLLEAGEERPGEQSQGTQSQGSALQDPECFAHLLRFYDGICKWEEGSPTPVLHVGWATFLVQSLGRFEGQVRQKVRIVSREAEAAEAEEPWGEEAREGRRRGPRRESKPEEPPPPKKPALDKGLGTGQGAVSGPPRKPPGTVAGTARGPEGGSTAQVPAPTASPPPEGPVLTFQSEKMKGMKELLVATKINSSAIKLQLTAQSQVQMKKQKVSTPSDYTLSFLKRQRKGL

Row | SMILES | Potency
1 | Cc1c(F)cccc1NS(=O)(=O)c1ccc2c(c1)c(C)cc(=O)n2C | inactive
2 | COc1cccc(NC(=O)N2CCCc3ccccc32)c1 | inactive
3 | CC1CCCCN1S(=O)(=O)c1ccc(C(=O)Nc2ccccc2-c2nc3ccccc3[nH]2)cc1 (stereo not drawn) | inactive
4 | CN1CCS/C1=C/C=C1/SC(=S)N(Cc2ccccc2)C1=O | inactive
5 | COc1ccc(CN2CCC(Cc3ccccc3)CC2)c(C)c1C | inactive
6 | COc1ccc(-c2csc(NC(=O)c3cc(-c4cccs4)nc4ccccc34)n2)c(OC)c1 | inactive
7 | O=C(O)CCC(=O)Nc1ccc(SSc2ccc(NC(=O)CCC(=O)O)cc2)cc1 | inactive
8 | CCOc1cc(CNCCc2ccc(S(N)(=O)=O)cc2)ccc1OCc1ccccc1 | 251 µM (active)
9 | CCc1ccc(NC(=O)CSc2nc(O)cc(=O)n2C2CCCC2)cc1 | inactive
10 | CCn1ncc(C(=O)Nc2cc(C)on2)c1C | inactive
11 | O=C(Nc1cccn(Cc2c(Cl)cccc2Cl)c1=O)c1c(Cl)cccc1Cl | inactive
12 | CN(C)CCCOc1ccc2c(c1)Sc1ccccc1CC2=O | inactive
13 | CCCC(=O)Nc1cccc(NC(=O)c2ccc([N+](=O)[O-])cc2Cl)c1 | inactive
14 | COCC(=O)Nc1cccc2ccccc12 | inactive
15 | CCCC(c1nnnn1Cc1cccs1)N1CCN(C2CCCC2)CC1 (stereo not drawn) | inactive
16 | Cn1ncc2c(N3CCCCC3)nc(NCCCO)nc21 | inactive
17 | COc1ccccc1N(CC1CO1)S(=O)(=O)c1ccccc1 (stereo not drawn) | inactive
18 | CN1CCN(CC(=O)c2ccccc2F)CC1 | inactive
